Shown are actives, neighbours in structure and some others; about 1.6% of the full set was active somewhere.
RN4220 kill: kills Staphylococcus aureus RN4220; S. aureus RN4220 growth, OD600, 16 h; 330,000 tested, 0.33% active; inhibition, % (test concentration not listed); in the data active means inhibition above about 85%;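 further: plate controls were untreated cells for no effect and reference antibiotic for full effect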
CCHFV vOTU inh: blocks the CCHF virus ovarian tumor domain protease | CCHFV vOTU protease, Pep-AMC fluorescence | inhibition, % at 11.5 µM | 370,000 tested, 0.55% active | AID 651958; in the data active means inhibition above about 30%; further: 0% = vehicle wells with enzyme and 100% = no enzyme wells
BJeLR viability: BJeLR cell viability loss; BJeLR (HRASV12) viability, CellTiter-Glo ATP luminescence, 48 h; inhibition, % (test concentration not listed); 300,000 tested, 0.17% active; in the data active means inhibition above about 50%
ugtP null kill: compounds lethal to S. aureus RN4220 ugtP deletion mutant | 330,000 tested, 0.54% active | AID 1259309 | OD600 growth, 16 h | growth inhibition, % (no concentration beside the values); in the data active means growth inhibition above about 68%;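 further: plate controls were untreated wells for no effect and antibiotic for full effect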
PfHsp40 rescue: compounds rescuing yeast from Plasmodium falciparum HSP40 toxicity. AID 504582. growth rescue, % at 12.5 µM. S. cerevisiae expressing PfHsp40, growth rescue, ATP luminescence. 340,000 tested, 0.68% active; in the data active means growth rescue above about 28%, passing the limit was not always enough;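 further: yeast W303a lacking pdr1 and pdr3 grown in galactose medium; growth measured after three days at 30 °C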
* marks the source's active call; other numbers are inactive results; ? = inconclusive; · = no result shown.

SMILES | RN4220 kill | CCHFV vOTU inh | BJeLR viability | ugtP null kill | PfHsp40 rescue
CCCOc1ccc(C=NNc2ccccc2[N+](=O)[O-])c(OCCC)c1 | -4 | · | · | 0 | ·
Cc1ccc(NC(=O)c2nc[nH]c2C(=O)NC(CCCCNC(=O)OC(C)(C)C)C(=O)OC(C)(C)C)cc1 (stereo not drawn) | -6 | · | · | -32 | ·
COc1cccc(C=NNC(=O)C(=O)NCc2cccnc2)c1 | 3 | · | · | 4 | ·
O=C(Cc1ccsc1)NNC(=O)c1ccccc1O | 5 | -3 | 13 | -2 | 171*
C=CCOc1ccc(C=Nn2nnnc2N)cc1OC | 2 | · | · | 0 | ·
COc1cccc(N2CCN(C(=O)c3ccc(CS(=O)Cc4ccc(Cl)cc4)o3)CC2)c1 (stereo not drawn) | -7 | -7 | -16 | 92* | -1
O=C(CSc1ccc(-c2ccccn2)nn1)N1CCCC1 | 1 | 11 | 12 | 4 | 91*
CC(=O)Nc1ccc(C=NNC(=O)c2cc3ccccc3nc2C)cc1 | 5 | · | · | 6 | ·
CN(C)c1ccc(C(=S)NC2CCCCC2)cc1 | 7 | 0 | -8 | 19 | 0
Cc1ccc(NC(=S)Nc2cccc3cnccc23)cc1 | 3 | 12 | 1 | 6 | -2
Cc1ccc2c(c1)C1C(CO2)C(c2ccccc2)[C@@]2(C)C(=O)NC(C)C(=O)N12 (stereo partly drawn) | 2 | · | · | 0 | ·
CC(C)(C)OC(=O)Nc1ccc(C(NC(=O)OC(C)(C)C)C(=O)OC(C)(C)C)cc1 (stereo not drawn) | 8 | · | · | 3 | ·
Cc1cccc(Nc2nc(-c3ccccn3)cs2)n1 | 28 | -3 | -1 | -25 | 512*
O=C(CCCN1C(=O)c2ccccc2C1=O)NCc1cccnc1 | 3 | -5 | 12 | -10 | 1
COc1cc(C(=O)NNC(=S)NC(=O)c2ccccc2C)cc(OC)c1OC | 21 | 8 | -4 | 0 | 6
CC[n+]1c(/C=C/N(C)c2ccccc2)n(-c2ccccc2)c2ccc(-c3nc4ccccc4s3)cc21 | 100* | · | 91* | 101* | ?
CC1CCC(C(C)C)C(OC(=O)C[n+]2cc(-c3ccc(Cl)cc3)n3c2CCC3)C1 (stereo not drawn) | 101* | 4 | 11 | 101* | 0
O=[N+]([O-])c1ccc(OCCCn2cncn2)cc1 | 6 | -8 | -2 | 6 | 51*
CCOC(=O)C1=C(C)N=c2sc(=Cc3ccc(OCC(=O)O)cc3)c(=O)n2C1c1ccccc1 (stereo not drawn) | 1 | · | · | -5 | ·
CC(C)=CCc1c(-c2ccc(O)cc2O)oc2c3c(cc(O)c2c1=O)OC(C)(C)C=C3 | 97* | · | 8 | 99* | ·
Cc1cc(C)c(NC(=O)CSc2ccc(-c3ccccn3)nn2)c(C)c1 | 4 | -7 | -6 | 6 | -2
CCCCCCn1c(=O)c(C(=O)Nc2ncccc2C)c(O)c2ccccc21 | 66 | 8 | -10 | 89* | 145*
CN1CCN(c2ccc(NC(=S)NC(=O)c3cccc4c(Cl)cccc34)cc2)CC1 | -4 | 15 | 10 | 98* | -3
CN(C)S(=O)(=O)c1cccc(NC(=S)NC(=O)c2ccco2)c1 | 4 | -3 | · | 3 | -3
CC(C)C(=O)NC(c1cccc([N+](=O)[O-])c1)c1ccc2cccnc2c1O (stereo not drawn) | 22 | -1 | 19 | 11 | 228*
SMILES | RN4220 kill | CCHFV vOTU inh | BJeLR viability | ugtP null kill | PfHsp40 rescue
COc1ccc(S(=O)(=O)N(C)CC2Oc3ccc(NS(=O)(=O)c4ccc(F)cc4)cc3C(=O)N(C(C)CO)CC2C)cc1 (stereo not drawn) | 6 | · | · | 3 | ·
CCC[C@@H](CN1CCC[C@H]1CN1C(N)=NC[C@H]1C(C)C)N1C[C@@H](Cc2ccccc2)N(CCCC2CCCC2)C1=N | 100* | 13 | · | 101* | 3
Cc1[nH]c2ccccc2c1/C=N/NC(=S)NC(C)C | · | 11 | -15 | · | 4
CCCCC(CC)COC1(c2ccccc2)OC(=O)c2ccccc21 (stereo not drawn) | -4 | 16 | 6 | 86* | 1
Cc1[nH]c2ccc(C(=O)NC3CCCC3)cc2c1C | 10 | 7 | · | 12 | 29*
O=C(c1ccccc1)c1ccc2ccccc2c1 | 7 | -17 | · | 18 | 0
O=C(NN=Cc1ccco1)c1ccc2nc[nH]c2c1 | 3 | · | · | 13 | ·
CC(C)(C)c1ccc(NC(=O)COC(=O)c2ccc([N+](=O)[O-])s2)cc1 | 83 | 16 | · | 100* | 12
CCOC(=O)c1sc(N2C(=O)C(O)=C(C(=O)c3ccc(C)o3)C2c2ccc(OC)c(OC)c2)nc1C (stereo not drawn) | 10 | 5 | 3 | 25 | 42*
COc1ccc(C(=O)CC(=O)C(=O)Nc2ccccc2)cc1 | -1 | 11 | -3 | -6 | 57*
CCn1cc(C(=O)O)c(=O)c2cc(F)c(N3CCN(C(=S)NC(=O)c4ccc(F)cc4)CC3)cc21 | 86 | 2 | -2 | 84 | 1
CCOC(=O)CC1c2cc(F)ccc2S(=O)(=O)N1C(C)C (stereo not drawn) | 4 | · | · | -11 | ·
CCC(/C=C1\Sc2ccc(OC)cc2N1CCO)=C\c1sc2ccc(OC)cc2[n+]1CCO | 99* | 3 | · | 96* | 3
